Assay outcomes: PubChem, National Center for Advancing Translational Sciences (NCATS)
In the library only some 7.3% were active in any assay of this set; here they are far more common.
NPC1 promoter act = activators of NPC1 promoter; 2.4% of 320,000 active; Huh7 NPC1 promoter luciferase reporter, 24 h; Potency, µM (highest dose often 9.22 µM), for the others: at the top dose activation, most hits filed as activators; AID 485313; also: % of control where 0% means no effect; nearly all actives have a fitted effect of over 60% in size
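Stably transfected Huh7 (NPC1 promoter→luciferase), 1500 cells/well in Opti-MEM + 10% FBS, 2 h settle, then compound 24 h at 37 °C. Luminescence after 10 min with Amplite reagent.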
SMN2 splice enh = SMN2 splice variant enhancement; Potency, µM (doses to about 46.1 µM), without a hit: at the top dose activity change, positive = activation, hits mostly activators; AID 1458; 2.8% of 210,000 active; HEK293 SMN2-luciferase splicing reporter, luminescence, 30-36 h; also: % of control where 0% means no effect; nearly all actives have a fitted effect of over 55% in size
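HEK293 cells carry an SMN2 minigene-luciferase reporter in which exon 7 inclusion puts luciferase in frame. Cells were seeded at 2000 cells/well, attached for 10-12 hours, then exposed to compounds for 30-36 hours at 37C before ONE-Glo luminescence.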
Luc counter = Kinase-Glo luciferase inhibition (counter-screen) | Q27757 | Kinase-Glo luciferase, ATP luminescence, 8 min | Potency, µM (titrated, usually from 38.3 µM), for inactives: at the top dose activity change, negative = inhibition, most hits filed as inhibitors | 0.28% of 200,000 active | AID 1379; also: % is scaled to controls: 0 for no effect and ±100 for the full control effect; nearly all actives have a fitted effect of over 60% in size
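Compound is pinned into ATP-containing buffer (10 uM ATP, imidazole pH 7.2, 7 mM MgCl2). Kinase-Glo luciferase reagent is then added. Light output is recorded following an 8-min room-temperature incubation.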
ELG1 genotoxic = inducers of genotoxicity in HEK293T ELG1-luciferase cells; HEK293T ELG1-luciferase reporter, luminescence, 16 h; Potency, µM (titrated, usually from 46 µM), for inactives: at the highest dose activity change, positive = activation, most hits filed as activators; 1.3% of 330,000 active; AID 504466; also: % of control where 0% means no effect; nearly all actives have a fitted effect of over 60% in size
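Screening used a luciferase reporter fused to human ELG1 in HEK293T cells. Luminescence was read on a CCD plate imager after 16 hr exposure and 30 min ONE-Glo incubation.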
FLuc modulator = inhibits or activates purified firefly luciferase, miR-21 counter-screen. purified FLuc, Km substrates, luminescence inhibition. Potency, µM (titrated, usually from 57.5 µM), for the others: at the top dose activity change, negative = inhibition, usual class: inhibitors. 6.9% of 360,000 active. AID 588342;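 also: plate controls were vehicle for no effect and reference inhibitor for full effect; nearly all actives have a fitted effect of over 55% in size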
Target sequence (P08659 whole entry, looked up): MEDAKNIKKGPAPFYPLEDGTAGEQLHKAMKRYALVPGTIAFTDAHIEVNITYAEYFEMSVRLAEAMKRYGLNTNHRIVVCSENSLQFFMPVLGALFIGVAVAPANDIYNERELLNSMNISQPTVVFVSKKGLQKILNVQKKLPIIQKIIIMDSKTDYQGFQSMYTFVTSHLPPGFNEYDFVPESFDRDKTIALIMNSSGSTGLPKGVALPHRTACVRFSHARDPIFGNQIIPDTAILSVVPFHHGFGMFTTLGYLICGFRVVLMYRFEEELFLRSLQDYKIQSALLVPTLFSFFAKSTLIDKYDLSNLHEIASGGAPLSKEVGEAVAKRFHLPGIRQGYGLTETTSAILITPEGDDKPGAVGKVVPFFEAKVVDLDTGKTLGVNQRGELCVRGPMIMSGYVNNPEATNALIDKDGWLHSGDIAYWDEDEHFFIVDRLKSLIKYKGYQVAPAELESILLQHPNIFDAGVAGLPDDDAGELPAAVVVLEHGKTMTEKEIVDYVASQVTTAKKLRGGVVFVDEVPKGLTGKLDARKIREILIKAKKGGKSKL
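Purified P. pyralis luciferase, 10 nM final, with Km-level 10 uM D-luciferin and 10 uM ATP in 50 mM Tris acetate pH 7.5, 10 mM Mg acetate, 0.01% Tween-20, 0.05% BSA; 6-point qHTS titration about 60 µM downward; luminescence read.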
Rab9 promoter act = activators of Rab9 promoter; 2.8% of 320,000 active; AID 485297; Potency, µM (doses to about 9.22 µM), inactives show at the top dose activation, negative = inhibition, hits mostly activators; Huh7 Rab9 promoter-luciferase reporter, luminescence, 24 h; also: % of control where 0% means no effect; nearly all actives have a fitted effect of over 60% in size
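Steps: seed 1500 Huh7 Rab9-luc cells per well, rest 2 h at 37 °C; add compound in DMSO; incubate 24 h; add luciferase reagent, 10 min ambient; read luminescence.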
Numbers without * were called inactive; u = inconclusive; x = no result given; [ ] = remark or other dose. Calls follow the shape of the dose curve; as a rule, active = well fitted curve in the direction sought with a large enough effect; inconclusive = small, poorly fitted or top-dose-only effect, or another doubt; inactive = no such curve, though single readings can be large; an effect the other way counts as inactive or inconclusive. Potency is read from the fitted curve at half-maximal effect.

SMILES	NPC1 promoter act	SMN2 splice enh	Luc counter	ELG1 genotoxic	FLuc modulator	Rab9 promoter act
COC(=O)c1cc(Cl)ccc1NC(=O)CSc1ncc(S(=O)(=O)c2ccc(Br)cc2)c(=O)[nH]1	x	0.9%	x	x	10.7µM*	x
COC(=O)CNC(=O)[C@@]1(Cc2ccccc2)C=C[C@@H](C)N1C(=O)c1ccccc1	x	12.6µM*	-2.9%	x	x	x
CCn1c(SCC(=O)Nc2ccc3c(c2)OCCO3)nnc1-c1cccs1	-1.1%	-2.4%	-7.8%	1.5%	10.7µM*	12.6%
O=C(Nc1ccc(Cl)c(Cl)c1)N1CC=CCC1	2.51µM*	u	-3.3%	u	12µM*	3.55µM*
CCN1CCN(c2ccc(N=Cc3ccccc3O)cc2)CC1	1.7%	-1.0%	-2.2%	-1.4%	21.3µM*	0.8%
Cc1ccc(C(C)C)c(OCC(=O)Nc2cccc(S(=O)(=O)NC3=NCCCCC3)c2)c1	0.3%	x	x	-19.3%	0.2%	-1.3%
CC/C(=N\NC(=O)c1c(C)nc2ccccn12)c1ccccc1	-3.5%	x	x	-9.0%	-0.5%	-2.2%
CCc1ccc(OC(=O)c2cncc(Br)c2)cc1	0.5%	x	x	1.2%	6.01µM*	-6.6%[1.84 µM]
COc1ccc(-c2nc3ccccc3o2)cc1NC(=O)COc1ccc(C(C)(C)C)cc1	x	5.01µM*	x	x	-1.2%	x
O=C(NN=C1CCCCCC1)c1cc2ccccc2cc1O	-4.0%	x	x	6.5%	16.9µM*	7.4%
Cc1cccc(C)c1OCC(=O)Nc1ccc2c(c1)OCCO2	13.1%	x	x	u	u	17.2%
CCN(CC)C(=O)c1ccc2c(c1[N+](=O)[O-])C(=O)c1ccccc1C2=O	2.82µM*	12.6µM*	1.9%	u	3.3%	2.24µM*
COc1ccc(NC(=O)c2ccccc2O)c(OC)c1	u	u	-5.3%	11.2µM*	9.53µM*	3.16µM*
Cc1ccc(/C=C(\C#N)C(=O)NCC2CCCO2)o1 (configuration not stated)	12.6%	u	1.4%	12.1%	-15.2%	17.0%
O=C(COC(=O)Cn1cnc2ccccc21)Nc1ccc2c(c1)C(=O)c1ccccc1C2=O	u	-12.4%	-0.3%	11.6µM*	u	u
CCN(CC)CCNC(=O)c1ccc2nc(CCc3ccccc3)oc2c1	x	x	x	x	-3.4%	x
CCOc1ccc(N2Cc3ncccc3C2=O)cc1	3.16µM*	10µM*	u	u	13.5µM*	2.51µM*
CCn1c(SCC(=O)Nc2ccc3c(c2)OCCO3)nnc1-c1c[nH]c2ccccc12	-2.3%	x	x	1.2%	13.5µM*	-2.7%
COc1ccc2cc(C(=O)CCC(=O)O)ccc2c1	x	2.5%[9.22 µM]	-1.6%[7.66 µM]	x	x	x
CN1C(=O)c2ccccc2Sc2ccc(NC(=O)NCc3cccc(Cl)c3)cc21	x	x	x	x	2.6%	x
Cc1ccccc1C(=O)OCc1nnc(-c2ccc(Cl)cc2)o1	-1.0%	10.7%	-4.6%	8.3%	19µM*	20.6%
COC(=O)c1ccc(/C=C(\C#N)c2nc3ccccc3s2)cc1	5.6%	-1.7%	-11.7%	6.9%	u	5.9%
CCOC(=O)c1ccc(CN(Cc2ccc(F)cc2)S(=O)(=O)c2cc(C(=O)Nc3ccccc3CC)ccc2F)cc1	x	x	x	x	-2.9%	x
O=C(Nc1ccc(-c2noc(-c3cccs3)n2)cc1)c1cccnc1	1µM*	1.26µM*	-1.0%	u	4.78µM*	0.447µM*
Cc1sc2ncnc(N/N=C/c3ccc(O)cc3)c2c1C	-7.1%	-0.1%	0.5%	8.0%	19µM*	-5.8%
SMILES	NPC1 promoter act	SMN2 splice enh	Luc counter	ELG1 genotoxic	FLuc modulator	Rab9 promoter act
Cc1ccc(CN2CCN(C3CCN(C(=O)Nc4ccccc4C(F)(F)F)CC3)C(=O)C2=O)cc1	x	x	x	x	-3.5%	x
COc1cc(-c2csc(C)n2)ccc1O	1.5%	23.7%	1.7%	0.3%	-2.7%[2.3 µM]	-0.2%
CCOC(=O)N1CCC(=NNc2nc3ccccc3s2)CC1	2.51µM*	x	x	u	3.38µM*	3.98µM*
COc1cccc(/C=C/C(=O)OCC(=O)c2cc(C)n(CC3CCCO3)c2C)c1OC (configuration not stated)	5.1%	x	x	0.8%	13.5µM*	7.6%
COc1ccc(-c2c(C#N)c(SCC(=O)Nc3ccccc3C)nc(C)c2C(=O)Nc2ccccc2)cc1OC	x	-2.2%	x	x	-7.5%	x
CC(=O)c1ccc(N=Nc2ccc(N(C)C)cc2)cc1	0.562µM*	14.0%	u	u	0.301µM*	0.398µM*
O=C(N/N=C/c1cccnc1)c1cccc(N2CCCC2=O)c1	7.7%	x	x	15.0%	u	29.4%
CCOc1ccc2oc(=O)cc(CN3CCN(C(=O)c4ccc(Cl)cc4)CC3)c2c1	x	-21.5%	x	x	-9.1%	x
CCOc1ccc(OCC)c(NC(=O)CCC(=O)N2CCOc3ccccc32)c1	x	x	x	x	0.9%	x
CC#N	x	3.8%	x	x	x	x
COc1ccc(C2CC2/C(C)=N/OC(=O)C2CC2)cc1 (configuration not stated)	-0.1%	16.3%	4.2%	-2.6%	-6.8%	14.4%
CCc1nnc(NC(=O)CSc2nnnn2C)s1	-1.6%	13.6%	-0.5%	-2.5%	0.5%	1.8%
CC(=O)N1CCC(=NNc2nc3ccccc3s2)CC1	25.6%	9.9%	-3.3%	10.8%	16.9µM*	3.98µM*
COc1ccc(-c2c(C#N)c(SCC(=O)Nc3ccc(C)c(C)c3)nc(C)c2C(=O)Nc2ccccc2)cc1OC	x	-4.5%	x	x	4.3%	x
O=[N+]([O-])c1ccc(/C=C/c2ccc3ccccc3n2)cc1	u	2.24µM*	u	-8.5%	0.601µM*	0.562µM*
CCn1c(=O)sc2cc(NS(=O)(=O)c3ccc(F)c(C)c3)ccc21	x	-40.8%	x	x	-14.6%	x
COc1cccc(-c2nn(-c3ccc(F)cc3)cc2C(=O)NCC2CCCO2)c1 (configuration not stated)	-0.4%	x	x	-6.2%	16.9µM*	-1.6%
COc1cccc(/C=C/c2ccc3cccc(O)c3n2)c1	u	x	x	23.1µM*	1.51µM*	17.1%
COc1ccc(OC)c(NC(=O)c2cc3ccccc3cc2OC)c1	1.9%	x	x	2.2%	23.9µM*	6.7%
N#Cc1ccccc1NC(=O)CSc1nnc(-c2ccccc2)n1-c1ccccc1	3.5%	-20.3%	-2.4%	-28.8%	0.7%	1.7%
Cc1ccc(C(=O)O/N=C2\CCSc3ccc(C)cc32)cc1	-2.3%	-2.0%	-5.5%	u	7.57µM*	0.5%
CCc1ccc(C(=O)CC2(O)C(=O)N(Cc3ccc(C)cc3)c3ccccc32)cc1 (configuration not stated)	x	-9.0%	x	x	7.57µM*	x
COc1ccc(OC)c(NC(=O)Nc2ccc3c(c2)OCO3)c1	3.6%	x	x	-0.1%	26.9µM*	7.8%
CCCCn1c(=O)c2oc3ccccc3c2n(Cc2ccc(OC)cc2)c1=O	x	x	x	x	-0.6%	x
CCOC(=O)C1CCN(C(c2ccccc2OC)c2c(O)cc(C)n(CCOC)c2=O)CC1 (configuration not stated)	x	x	x	x	2.3%	x
